The values below come from ChEMBL document CHEMBL3433997, “St. Jude Leishmania screening dataset” (2016).

Common to all, as to assay type: functional
Assay [1] deals with Solute carrier family 2, facilitated glucose transporter member 1 (Homo sapiens) (UniProt P11166). The assay can be described thus: ST_JUDE_LEISH: Cytotoxicity at 2uM final concentration against transgenic Leishmania Mexicana promastigotes LmGLUT1 that are glucose transport deficient and complemented with the human glucose transporter GLUT1. Activity is measured by DNA content using SYBR green in vitro.
Solute carrier family 2, facilitated glucose transporter member 1 (Homo sapiens), sequence (P11166 whole entry): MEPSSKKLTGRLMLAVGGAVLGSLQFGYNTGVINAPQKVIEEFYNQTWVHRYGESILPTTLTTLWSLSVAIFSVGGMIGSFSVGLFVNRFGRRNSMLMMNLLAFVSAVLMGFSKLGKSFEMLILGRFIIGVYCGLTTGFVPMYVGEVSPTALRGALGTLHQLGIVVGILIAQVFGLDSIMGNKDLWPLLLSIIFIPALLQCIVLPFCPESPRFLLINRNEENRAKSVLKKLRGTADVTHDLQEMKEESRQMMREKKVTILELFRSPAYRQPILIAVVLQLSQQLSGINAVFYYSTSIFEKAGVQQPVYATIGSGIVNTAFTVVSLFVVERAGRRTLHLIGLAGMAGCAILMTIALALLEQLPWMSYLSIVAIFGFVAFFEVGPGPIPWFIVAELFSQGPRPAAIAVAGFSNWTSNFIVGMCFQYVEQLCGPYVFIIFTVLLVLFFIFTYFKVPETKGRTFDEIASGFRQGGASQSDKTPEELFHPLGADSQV

Assay [2] concerns the target Hexose transporter 1 (Plasmodium falciparum) (UniProt O97467). The assay can be described thus: ST_JUDE_LEISH: Cytotoxicity at 2uM final concentration against transgenic Leishmania Mexicana promastigotes LmPfHT that are glucose transport deficient and complemented with the Plasmodium falciparum hexose transporter. Activity is measured by DNA content using SYBR green in vitro.

The target of assay [3] is Glucose transporter (Leishmania mexicana) (UniProt O61059). The assay can be described thus: ST_JUDE_LEISH: Cytotoxicity at 2uM final concentration against transgenic Leishmania Mexicana promastigotes LmGT2 that are glucose transport deficient and complemented with the L. Mexicana glucose transporter 2. Activity is measured by DNA content using SYBR green in vitro.

Consider `Cc1nc(N)nc(N)c1Oc1cccc(Cl)c1`, for which the inhibition (commonly the change of the read-out against control, counted positive when it falls) came to 3.72% in assay [1], 0.81% in assay [2] and 0.35% in assay [3].
In the case of `O=C(N[C@H]1CCN(Cc2ccc(OCCN3CCCC3)c3ccccc23)C1)c1ccc(Cl)c(Cl)c1`, the inhibition in assay [1] was 1.59%; in assay [2], 2.72%; in assay [3] it was -2.78%.
Regarding `COc1ccc(CNCc2ccccc2)cc1-c1ccc(S(=O)(=O)NCCN2CCCC2)cc1`, the results for the inhibition in assay [1], in assay [2] and in assay [3] were 2.89%, 1.76% and -2.76%, respectively.
For `COc1cc(NC(=O)c2cccc([N+](=O)[O-])c2)cc(S(=O)(=O)c2ccc(Cl)cc2)c1`, in that order: -0.46%, -1.02% and 0.68%.
With `COc1ccccc1NC(=O)Nc1ccc(-c2ccc(-c3nc4cccc(C)c4[nH]3)s2)cc1`, the inhibition stood at 3.53% in assay [1], 1.17% in assay [2] and 1.64% in assay [3].
Taken in the same sequence, the figures for `O=C(Nc1ccc(Cn2ncc(N3CCCNCC3)c(Cl)c2=O)cc1)Nc1ccc(OCc2ccccc2)cc1` were -0.85%, -0.65% and -1.2%.
For `CCCC[C@@H](C(=O)NCCc1ccc(Cl)cc1)N1C(=O)CCC1C(=O)Nc1ccc(Cl)c(Cl)c1` (stereo partly specified), in that order: -0.33%, 2.4% and 0.19%.
Taken in the same sequence, the figures for `CS(=O)(=O)c1ccccc1CNC(=O)c1cccc(-c2ccc(-c3nc4cc(C(F)(F)F)ccc4[nH]3)cc2)c1` were 2.38%, 1.77% and 0.15%.
`Cc1cccc2nc(-c3cccc(-c4ccc(NC(=O)C(C)(C)c5ccccn5)cc4)c3)[nH]c12`: the inhibition was 3.05% in assay [1], 1.16% in assay [2] and 2.94% in assay [3].
Taken in the same sequence, the figures for `CCOC(=O)NOC(C(=O)O)c1ccccc1` (stereo unspecified) were 2.01%, -0.31% and 0.52%.
Taken in the same sequence, the figures for `COc1ccccc1C1CCN(C2CCC(NC(=O)c3cc4ccccc4[nH]3)CC2)CC1` (stereo unspecified) were -0.02%, -0.24% and 2.29%.
For `Cc1cc(NC(c2ccc(Cl)cc2)c2ccc3cccnc3c2O)no1` (stereo unspecified), in that order: 16.6%, 22.8% and 6.2%.
In the case of `Fc1ccc2[nH]c(-c3cccc(-c4ccc(CN5CCCCC5)cc4)c3)nc2c1`, the inhibition is 4.18% in assay [1], 3.6% in assay [2] and 2.43% in assay [3].
For `CN(N=Cc1ccccc1)C(=N)NCCCC#Cc1cccc(CN2CCCC2)c1`, in that order: 11.4%, 6.82% and 1.72%.
`CC(=O)Nc1ccc(S(=O)(=O)Nc2c(C)cc(Cc3cnc(N)nc3N)cc2C)cc1`: the inhibition in assay [1] was -0.22%; in assay [2], 0.02%; in assay [3], -0.69%.
For `COc1cc(F)c2ncc(Cl)c(CCN3CCC(NCc4ccc5c(n4)NC(=O)CO5)CC3)c2c1`, in that order: 3.28%, 4.15% and -1.5%.
Taken in the same sequence, the figures for `COc1ccc(CC2(c3ccc(F)cc3)N=C(N)N(CCCc3ccc(F)c(F)c3)C2=O)cc1` (stereo unspecified) were 2.06%, 5.53% and 3.88%.
For `Cc1cc(C)c(NC(=O)N2CCCN(CCCCCNC(=O)/C=C/c3ccc(Cl)c(Cl)c3)CC2)c(C)c1`, in that order: 3.44%, 2.95% and 2.56%.
`CNC(=O)c1cnc(Nc2ccc(OCC(O)CN(C)C)cc2)nc1Nc1cccc(Br)c1` (stereo unspecified): the values for the inhibition in assay [1], in assay [2] and in assay [3] were 11.4%, 11.1% and 9.84%, respectively.
Take `CN1CCC(Oc2ccc(CN3CC[C@H](NC(=O)c4ccc(Cl)c(Cl)c4)C3)cc2Cl)C1` (stereo partly specified): the inhibition in assay [1] worked out at 15.3%; in assay [2] it was 16%; in assay [3], 3.89%.
Taken in the same sequence, the figures for `O=C(Nc1ccc(OC2CCN(Cc3ccccc3)C2)c(Cl)c1)c1ccsc1` (stereo unspecified) were 1.05%, 2.26% and 2.75%.
Taken in the same sequence, the figures for `O=C(NC1CC1)c1cnc(N2CCC(Cc3ccccc3)CC2)c(Cl)c1` were 0.75%, -0.08% and -0.03%.
Taken in the same sequence, the figures for `CNCc1ccc2nc(-c3coc(Cc4cc(Cl)ccc4OCC(C)C)n3)[nH]c2c1` were 6.56%, 4.9% and 3.77%.
With `CCCCCCOc1ccc(N2C(N)=NC(N)=NC2(C)C)cc1`, the inhibition in assay [1] came out at 1.45%; in assay [2] it was 1.46%; in assay [3] it was 0.46%.
For `C=CCc1cccc(C)c1OCCCON1C(=N)N=C(N)NC1(C)C`, in that order: 1.09%, 2.76% and 1.9%.
For `O=C(/C=C/c1ccc(Cl)cc1)NCCCCCN1CCN(C(=O)Nc2ccc(Cl)c(C(F)(F)F)c2)CC1`, in that order: 4.45%, 5% and 3.42%.
Turning to `COc1cccc(-c2cc(C(F)(F)F)n3ncc(C(=O)Nc4cc(Cl)ccc4O)c3n2)c1`, the inhibition in assay [1] was 0.65%; in assay [2], 1.53%; in assay [3] it was -2.22%.
As for `Cc1ccoc1C(=O)Nc1cccc(-c2cccc(-c3nc4ccccc4[nH]3)c2)c1`, the inhibition in assay [1] was 12.3%; in assay [2], 6.56%; in assay [3] it was 5.58%.
With `Cc1cc(NCCc2ccccc2)nc(NC(=N)Nc2cccc(Cl)c2)n1`, the values for the inhibition in assay [1], in assay [2] and in assay [3] were -0.54%, 1.42% and 0.63%, respectively.
Taken in the same sequence, the figures for `O=C(Nc1cccc(-c2nc3ccccc3[nH]2)c1)c1cccc(NC(=O)c2ccco2)c1` were 2.33%, 2.09% and 0.63%.
For `COc1cccc(-c2cccc(NC(=O)C3CCN(Cc4ccc(O)cc4)CC3)c2)c1`, in that order: 0.86%, 0.59% and -5.2%.
`CN(C)CCOc1ccc(-c2cc(-c3ccncc3)c(-c3ccc(Cl)c(O)c3)o2)cc1`: the inhibition in assay [1] is 1.31%; in assay [2], 1.64%; in assay [3] it was 0.33%.
Taken in the same sequence, the figures for `CCOC(=O)c1cc2c(CCN3C(=O)c4ccccc4C3=O)cn(C)c2cc1-c1ccncc1` were 93%, 91% and 90.9%.
Turning to `Cc1cc(O)c(CN(C)Cc2ccc3c(c2)OCO3)cc1C(C)C`, the inhibition in assay [1] was -0.84%; in assay [2], -1.41%; in assay [3], 0.04%.
Taken in the same sequence, the figures for `CC[C@H]1CN(Cc2ccco2)CC[C@H]1CCCc1ccnc2ccc(O)cc12` were 4.7%, 4.86% and 4.42%.
For `NC(=O)COc1c(C2CCN(CCCCNC(=O)c3ccc(-c4ccc(Cl)cc4)c(O)c3)CC2)ccc2c1CCCC2`, in that order: -0.69%, 2.57% and 2.53%.
For `c1cn(-c2ccc(CNc3nccc(Nc4ccc(OCCN5CCOCC5)cc4)n3)cc2)cn1`, the inhibition is -0.35% in assay [1], -0.43% in assay [2] and 0.98% in assay [3].
